About 1,200 (3.2%) of roughly 38,000 compounds showed an effect of 50% or more. The median lay at about -58%. Many of the other results were omitted from the sample, so strong results are more common in it than they were.
tested on: Plasmodium falciparum; test: Calibr Malaria Delayed Death Assay SOP; type: functional, organism-based; parameters: scale not given: in the data most compounds retested in dose-response had high values; conditions: concentration 4.99e-06 (unit not given; other assays of the set use mol/L)

| SMILES | Percent Effect [%] |
| --- | --- |
| CCc1cc(NCCCOC2CCCC2)ncn1 | -19.37 |
| N#Cc1cccc(CNC(=O)Nc2cccnc2N2CCCC2)c1 | -57.4 |
| NC(=O)CCC1CCCN(c2ccc3ccc(F)cc3n2)C1 (stereo unspecified) | -163.3 |
| CC(=O)N1CCC(NCc2cccnc2N(C)Cc2ccccc2)CC1 | -58.67 |
| Cc1cc(C)c2[nH]c(=O)c(CN3CCC(O)(CN(C)C)C3)cc2c1 (stereo unspecified) | 5.101 |
| Nc1nc2c(c(N3CCCC(CN4CCCC4=O)C3)n1)CCNCC2 (stereo unspecified) | -109.9 |
| O=C(CCN1CCCC1C1CCCCC1)N1CCc2sccc2C1 (stereo unspecified) | 58.84 |
| O=C1CC(c2ccccc2)c2cnn(C3CCCC3)c2N1 (stereo unspecified) | -174.4 |
| CC(=O)N1CCN(CCNS(=O)(=O)c2cccc(F)c2)CC1 | -79.38 |
| Cc1occc1C(=O)NCC1OCCc2cn(C)nc21.O=C(O)C(F)(F)F (stereo unspecified) | -17.21 |
| Cn1c(CN2CCOCC2)cc(=O)c(O)c1CN1CCOCC1 | -232.2 |
| COc1ccccc1N1CCC(CNS(=O)(=O)c2c(C)nn(C)c2C)C1 (stereo unspecified) | -22.9 |
| O=C(NCCNc1cncc(Br)c1)c1ccc(O)cc1 | 50.22 |
| O=C1NCC(C(=O)Nc2ncc(Cc3ccc(F)cc3F)s2)N1 (stereo unspecified) | -63.93 |
| CC(C(=O)NCC1CCCCC1)S(=O)(=O)Cc1csc(-c2cccs2)n1 (stereo unspecified) | -110.5 |
| CC/C=C(/C)C(=O)NCCc1csc(N2CCCC2)n1 | 23.92 |
| Cc1noc(Cl)c1CCC(=O)N1CCN(c2ccccc2)CC1 | 51.57 |
| CCC(Nc1nc(CCN)nc2ccccc12)c1cc(C)ccn1 (stereo unspecified) | -26.25 |
| CCN(C(=O)CN1CCn2c(C)nnc2C1)C1=CCCCC1 | 8.289 |
| NC(=O)c1ccc(CN2C(=O)C3(CCNCC3)Nc3ccccc32)cc1 | -6.416 |
| CC(C)COCCC(=O)NCCC(=O)N1CCN(c2ccccn2)CC1 | -146.7 |
| Cc1ccccc1C(=O)N1CCCn2cnc(CN3CCCC3=O)c2C1 | -111.5 |
| Cc1cnc(C(=O)N(CCN(C)C)Cc2ccc(Cl)cc2)cn1 | -38.51 |
| COc1ncccc1C1CC(=O)Nc2cc(NS(C)(=O)=O)ccc21 (stereo unspecified) | -136.9 |
| CC(NCCN1CCC(N(C)C)CC1)c1ccc(Cl)s1 (stereo unspecified) | 74.67 |
| CCOCc1ccc(CNC2=NCCCN2)cc1.I | 55.49 |

| SMILES | Percent Effect [%] |
| --- | --- |
| COc1cccc(N2CCC(N3CCOC(C(F)(F)F)C3)CC2)c1 (stereo unspecified) | -105.8 |
| FC(F)(F)c1ccnc(N2CCC(c3nccn3CC3CC3)CC2)n1 | -11.94 |
| O=C(O)C(F)(F)F.O=C(O)C(F)(F)F.c1cncc(N2CCCC3(CCN(CCN4CCCC4)CC3)C2)c1 | 91.95 |
| Cc1noc([C@@]23CCO[C@@H]2CCN(S(=O)(=O)c2cccnc2)C3)n1 | -112.8 |
| O=C(CNC(=O)C1(c2ccc(F)cc2F)CCC1)Nc1ccccn1 | -17.94 |
| CCCn1c(N2CCCC(C)C2)nc2c(C)nn(C)c2c1=O (stereo unspecified) | -32.41 |
| Cc1ccc(-c2n[nH]cc2CNCC2CCS(=O)(=O)C2)o1 (stereo unspecified) | -9.681 |
| Cn1cc(CN2CC[C@H](O)[C@@H]2Cc2ccccc2)cn1.O=C(O)C(F)(F)F | 22.75 |
| COCCCn1c(CN2CCCCO2)cnc1S(=O)(=O)C1CCCC1 | -131.1 |
| COc1ccc(C(C)NCc2cscn2)cc1Cn1cccn1 (stereo unspecified) | 71.39 |
| CCOC(C)C(=O)Nc1ccnn1-c1ccccc1C (stereo unspecified) | -113.5 |
| O=S(=O)(c1ccccc1Cl)N1CCC2(CC1)OCCS2 | -115.5 |
| CN(C)C(=O)Cc1nc(CN2CCCCC2Cn2cccn2)cs1 (stereo unspecified) | -103.2 |
| O=C(O)C(F)(F)F.O[C@@H]1CCN(CC2CCOC2)[C@H]1Cc1ccccc1 (stereo partly specified) | -110.3 |
| COCC(=O)NCC[C@H]1CC(C)(C)Oc2ccccc21 | -148.4 |
| Fc1cnc(N2CC[C@@H](N3CCOCC3)[C@@H]2Cc2ccccc2)nc1 | -55.08 |
| O=C1CC(c2ccc3c(c2)OCO3)c2c(n3ccsc3nc2=O)N1 (stereo unspecified) | -91.85 |
| O=C(Nc1nc2c(s1)CN(S(=O)(=O)C1CC1)CC2)c1ccsc1 | -79.83 |
| COCCN1Cc2ccccc2C2(CCN(C(=O)c3ccno3)CC2)C1 | -21.64 |
| COC(=O)CNC(=O)CCCn1cnc2ccccc2c1=O | -30.86 |
| COc1nccc(N2CC[C@H](N3CCOCC3)[C@H](CCCO)C2)c1C#N | -24.24 |
| CC1CCc2[nH]c(=O)c(C(=O)N3CCc4ccccc4C3)cc2C1 (stereo unspecified) | -106.2 |
| Cc1cccc(N2CCC3(CCN(Cc4ccccn4)CC3)CC2)n1.O=C(O)C(F)(F)F.O=C(O)C(F)(F)F | 62.64 |
| Cc1nn(CC(O)CN2CCC(C)CC2)c(=O)c(C#N)c1C (stereo unspecified) | -55.82 |
| CCOC1CC2(CCN(CCO)CC2)c2ccc(C)cc21 (stereo unspecified) | 16.18 |
| CN(CCO)C[C@@H]1CN(C(=O)c2c(F)cccc2Cl)C[C@@H]1CO | -48.12 |

| SMILES | Percent Effect [%] |
| --- | --- |
| COCCCN(CCOC)C(=O)Nc1ccc(Br)cc1 | -39.78 |
| CC1CCC(NS(=O)(=O)CC(=O)NCC2CCC2)CC1 (stereo unspecified) | -74.87 |
| O[C@H]1[C@H](NCCSc2ccccn2)c2ccccc2C12CCNCC2 | 23.57 |
| OCc1csc(N2CCCC(COc3cccc(F)c3)C2)n1 (stereo unspecified) | 81.1 |
| CCN(C(=O)COC)C(c1ccc(Cl)cc1)c1ccccn1 (stereo unspecified) | -96.63 |
| CO[C@@H]1CCN(Cc2ccc(C)o2)[C@H]1Cc1ccccc1.O=C(O)C(F)(F)F | -53.14 |
| COc1ccc(CN2CCC3(CC2)CC(c2cccnc2)CO3)cc1.O=C(O)C(F)(F)F.O=C(O)C(F)(F)F (stereo unspecified) | -68.03 |
| CCC(CNC1CCN(C(C)=O)CC1)Oc1ccccc1Cl (stereo unspecified) | 48.49 |
| O=C1CC(NCc2cccc(O)c2)CN1CCc1cccc(Cl)c1 (stereo unspecified) | -115.5 |
| CC(=O)N1CCN(C[C@H]2CC[C@@H](Cc3ccc4ncccc4c3)O2)CC1 | -19.65 |
| Cc1ccc(-c2nc(CN3CCn4c(nnc4C4CC4)C3)co2)c(C)c1 | -40.53 |
| CN(C)C(=O)CCS(=O)(=O)Cc1cc(Cl)c2c(c1)OCO2 | -99.04 |
| CCCC1CCCN(Cc2csc(-c3cnn(C)c3)n2)CC1 (stereo unspecified) | 52.75 |
| CCOC1COC2(CCN(Cc3cccc(C)n3)CC2)C1.O=C(O)C(F)(F)F (stereo unspecified) | -37.49 |
| CC(NCC1CCN(CCO)CC1)c1ccc(OC(F)(F)F)cc1 (stereo unspecified) | 93.49 |
| CS(=O)(=O)N1C[C@@H]2COC[C@]2(COCC(=O)N2CCCC2)C1 | -14.15 |
| Cc1c(C(=O)NCCCC(N)=O)sc2ccc(F)cc12 | -72.75 |
| Cc1ccccc1CN(Cc1ccc(S(C)(=O)=O)cc1)CC(C)C | -26.42 |
| CCCNS(=O)(=O)Cc1ccc(Br)cc1 | -18.14 |
| CCn1c(C)cc(C(=O)N2CCC(Nc3ccc(C)nn3)CC2)c1C | -49.09 |
| CN1CCC2(CC1)C(=O)N(C)c1ccc(F)cc12.Cl | -104.9 |
| CC(C)Nc1nc(N2CCCC2)nc2c1CN(c1ncc(F)cn1)CC2 | 23.23 |
| O=C(O)C1CCN(C(=O)Cn2ccc3c(Cl)cccc32)CC1 | -74.89 |
| C1=C(CNC2CCc3ncnn3C2)COc2ccccc21 (stereo unspecified) | -78.33 |
